This is an account of results in the OligoGym collection.
Note: reference of the scale not given here.

The first assay deals with FAM55C. Nature of the assay: pooled miR-30 sensor sort-seq; sequence = guide strand. As to conditions: shRNA.
For TTGAGATAGTTCTAGACTGTTA, the sensor-assay potency score (higher = more potent) is -0.125.
On the same count and under the same terms, the same measure for TAGTTTCAGAAATTCTTCCTGA: 0.381; for TTTATCTTCCTGTAAGCGCTGA: 0.412.
The same measure, in the same setting: the same measure for TTAAACTCCACTAAATCTGGAA: -0.0245; for TTAGTTTCTTTTATTCTCCTGG: 0.337.
Still for that read-out and setting: the same measure for TTACACAAAAGTCAATTCCTAA: -0.448; for TAAGCTACAAACACTCTACTAC: 0.449; for TTTGGTTTGAAGCAGAACCAGG: -1.09.
Turning to AAACACTCTACTACCAACCAAA, the sensor-assay potency score (higher = more potent) was -0.932.
The same measure, in the same setting: the same measure for TATAATATCGTAGCATTCTTTA: -1.01; for TTCAAGATGACAAAGTAGCTGG: 0.358.
Same read-out and setting: the same measure for TTTCTTTGTAAGCACTCTGTAA: -0.921.

The next assay deals with FAM57A. The assay is described as above. The following applies: shRNA.
TTGCAGTAGAATGGGATGCTGA had a sensor-assay potency score (higher = more potent) of -0.668.
Regarding TTTAGCTGAATCAGAACCCTGC, the sensor-assay potency score (higher = more potent) is 0.947.
Take TTTCGACTTAGGAAGTTTCGAA: the sensor-assay potency score (higher = more potent) was -0.112.
Take TGATGTGTGATCATGAGGCGGT: the sensor-assay potency score (higher = more potent) came out at 0.245.
For ATCACGTCGTCGCAGGAGCGAA, the sensor-assay potency score (higher = more potent) was -1.8.
Sequence TTGGAGCAGGCTTAGTCCCTGC showed a sensor-assay potency score (higher = more potent) of -0.863.
For the sequence TAGGACCAGTACATGAAGGGGA, the sensor-assay potency score (higher = more potent) turned out to be 0.407.
With TAGGAAGTTTCGAAGAGTGAGG, the sensor-assay potency score (higher = more potent) is -0.893.
In turn, ATCATCACGCAGTCGGTGCGGC had a sensor-assay potency score (higher = more potent) of -0.575.
Same read-out and setting: next, TGCACCGAGGAAACCAGCCTGG: -1.21.
As to TTCGACTTAGGAAGTTTCGAAG, the sensor-assay potency score (higher = more potent) is -0.637.
With TTGGGGAGTGTCAAAGAGCCGG, the sensor-assay potency score (higher = more potent) was -1.25.

Another assay deals with FAM58A. The assay is described as above. The following applies: shRNA.
In turn, ATTGATGATGTCACGAGTCCGC showed a sensor-assay potency score (higher = more potent) of -0.413.
The same measure, in the same setting: next, TTGGACACATTGATGATGTCAC: -0.0439; TCTCGCAAAAGAACTTATGGTA: -0.0793; TAGGGATTCAGTCTCATCGATT: -1.22.
Still for that read-out and setting: next, TAGTGGAGCAGGTACTTGTGTG: -1.12; ATCGATTTCATGACTTTCCTTT: 0.417.
In turn, TTGAAGACATGGCAATCAGGTA gave a sensor-assay potency score (higher = more potent) of -0.548.
For TTGATGATGTCACGAGTCCGCA, the sensor-assay potency score (higher = more potent) was -0.773.
For the sequence TTGGGTTAAAGTACCTGTTGGA, the sensor-assay potency score (higher = more potent) stood at 0.579.
The sequence TTGTAGTCAAAGTCCTCTCAAA registered a sensor-assay potency score (higher = more potent) of -0.91.
Same read-out and setting: the same measure for TATGGTAAATGGTGCAAGCAGT: -0.754.
The same measure, in the same setting: the same measure for TTGGTCTCGCAAAAGAACTTAT: -0.839.
